# G9a block: G9a (human) methyltransferase inhibition; AID 504332; Potency, µM (highest dose often 102 µM), actives largely listed as inhibitors; Q96KQ7; G9a H3K9 monomethylation, AlphaScreen, 2 h; hit rate 8.8% among 350,000; also: nearly all actives have a fitted effect of over 75% in size
#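 G9a (20 nM) preincubated 15 min RT with compounds, then 500 nM biotinylated H3K9 peptide and 20 uM SAM added; 2 h RT reaction. Monomethyl-H3K9 product detected by AlphaScreen with anti-H3K9me1 antibody, streptavidin donor and anti-rabbit IgG acceptor beads.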
# HP1b chromo inh: blocks HP1-beta chromodomain binding to methylated histone tails; P83916; AlphaScreen HP1-beta / biotin-H3K9me3 peptide binding; hit rate 0.56% among 390,000; Potency, µM (series often up to 114 µM), most hits filed as inhibitors; also: nearly all actives have a fitted effect of over 70% in size
#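 AlphaScreen: HP1-beta (50 nM) preformed 30 min with biotin-H3(1-18)K9me3 peptide (50 nM) in PBS pH 7.4, 0.01% Tween-20. Compound added for 30 min at RT, then streptavidin donor/nickel chelate acceptor beads (10 ug/mL) for 30 min.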
# BAZ2B inh: inhibitors of human BAZ2B bromodomain | AlphaScreen BAZ2B-H3K14Ac peptide displacement | Q9UIF8 | Potency, µM (highest dose often 114 µM), hits mostly inhibitors | hit rate 4.4% among 360,000; also: nearly all actives have a fitted effect of over 60% in size
#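 BAZ2B (50 nM) with biotin-H3(5-23)K14Ac peptide (50 nM) in PBS pH 7.4, 0.01% Tween-20, preformed 30 min, then compound 30 min at room temperature; top concentration 110uM. AlphaScreen streptavidin donor/nickel chelate acceptor beads (10 ug/mL final), 20 min dark, signal read.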
# PLK1 PBD inh: blocks phosphopeptide binding to human PLK1 polo-box domain. P53350. Potency, µM, actives largely listed as inhibitors. AID 720504. Plk1 PBD binding of FITC phosphopeptide, fluorescence polarization. hit rate 2.8% among 360,000; also: series mostly up to about 57 µM; nearly all actives have a fitted effect of over 65% in size
# JMJD2A Tudor inh: blocks the human JMJD2A Tudor domain; AlphaScreen JMJD2A-Tudor / H3K4me3 peptide binding; Potency, µM (doses to about 114 µM), most hits filed as inhibitors; hit rate 4.4% among 390,000; also: nearly all actives have a fitted effect of over 50% in size
# Target sequence (O75164 whole entry, looked up, the tested form may be a part): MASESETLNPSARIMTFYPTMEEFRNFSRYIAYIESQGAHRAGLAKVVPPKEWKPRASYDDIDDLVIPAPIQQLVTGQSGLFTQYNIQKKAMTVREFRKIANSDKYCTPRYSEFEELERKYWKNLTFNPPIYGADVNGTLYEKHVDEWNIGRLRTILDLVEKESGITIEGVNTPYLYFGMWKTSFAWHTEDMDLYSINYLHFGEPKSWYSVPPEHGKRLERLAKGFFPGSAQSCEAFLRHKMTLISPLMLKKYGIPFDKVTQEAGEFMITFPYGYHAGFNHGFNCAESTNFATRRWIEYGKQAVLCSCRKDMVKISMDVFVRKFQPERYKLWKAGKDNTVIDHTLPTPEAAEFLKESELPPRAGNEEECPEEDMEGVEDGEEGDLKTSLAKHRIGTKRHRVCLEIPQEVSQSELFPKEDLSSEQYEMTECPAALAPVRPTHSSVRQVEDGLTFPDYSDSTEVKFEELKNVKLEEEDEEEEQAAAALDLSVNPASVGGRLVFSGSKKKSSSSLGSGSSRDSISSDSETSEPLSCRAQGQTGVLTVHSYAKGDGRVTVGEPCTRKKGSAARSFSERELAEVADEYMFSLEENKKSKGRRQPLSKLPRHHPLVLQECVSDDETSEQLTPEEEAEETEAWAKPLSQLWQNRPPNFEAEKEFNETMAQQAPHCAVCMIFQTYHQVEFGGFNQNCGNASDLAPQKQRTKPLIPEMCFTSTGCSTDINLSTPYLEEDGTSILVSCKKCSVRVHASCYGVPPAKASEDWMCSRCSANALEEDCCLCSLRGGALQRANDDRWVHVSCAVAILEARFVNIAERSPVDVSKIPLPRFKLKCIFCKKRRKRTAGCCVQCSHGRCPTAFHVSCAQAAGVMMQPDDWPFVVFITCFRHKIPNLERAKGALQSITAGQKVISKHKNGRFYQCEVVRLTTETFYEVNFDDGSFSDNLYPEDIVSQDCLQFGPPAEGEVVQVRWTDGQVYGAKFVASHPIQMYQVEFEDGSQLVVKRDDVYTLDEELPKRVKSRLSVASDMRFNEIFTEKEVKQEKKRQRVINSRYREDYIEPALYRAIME
# VDR inhibitor: inhibitors of human vitamin D receptor | P11473 | AID 504847 | VDR-SRC2-3 peptide fluorescence polarization, 2 h | hit rate 0.93% among 400,000 | Potency, µM, hits mostly inhibitors
#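 Reagent solutions, kept cold and dark, are dispensed first; compounds are then pinned in at 23 nl, plates briefly spun, and incubated 2 h at ambient temperature. Inhibition of VDR–SRC2-3 peptide binding is read by fluorescence polarization.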
# A number is an active result; – = inactive; ? = inconclusive; · = no result given; ! = not active in a repeat; [ ] = dose if it differs, or a comment. In the library only some 11% were active in any assay of this set; here they are far more common. Calls follow the shape of the dose curve; as a rule, active = well fitted curve in the direction sought with a large enough effect; inconclusive = small, poorly fitted or top-dose-only effect, or another doubt; inactive = no such curve, though single readings can be large; an effect the other way counts as inactive or inconclusive.
SMILES,G9a block,HP1b chromo inh,BAZ2B inh,PLK1 PBD inh,JMJD2A Tudor inh,VDR inhibitor
COc1cccc(-c2nc(CS(=O)CC(=O)NCCCOC(C)C)c(C)o2)c1 (stereo not drawn),45µM,–,–,–,–,–
Cc1noc(C)c1C(=O)N1CCC2(CCCN(Cc3ccc(C#N)cc3)C2)CC1,–[12.7 µM],·,·,·,·,–
COc1ccccc1OCC(=O)N(Cc1ccc(Cl)cc1)CC1CCCO1 (stereo not drawn),–,–,–,·,–,–
COc1ccc(-n2c(=O)c(-c3ccc(Cl)cc3)nc3cnc(N4CCOCC4)nc32)cc1,–[12.7 µM],·,·,·,·,40µM
Cc1ccc(C)c(N2N=C(C(=O)Nc3ccccc3N3CCOCC3)CCC2=O)c1,–,–,?,–,–,–
O=C(NCCCCCCNC(=O)c1cncc(O)c1)c1cncc(O)c1,71µM,–,50µM,–,16µM,–
C=C(C)CC(C)(C)C,·,·,·,·,·,–
CCC(C(=O)NCCc1ccccc1)n1nc(C)n2c(cc3sccc32)c1=O (stereo not drawn),–,–,–,·,–,–
CCc1ccc(N2C(=O)CC(N(CC3CCCO3)C(=O)/C=C/C(=O)O)C2=O)cc1 (stereo not drawn),89.1µM,–,–,–,–,–
Cc1ccc([C@@H]2[C@@H]3C(=O)N(C)C(=O)[C@@H]3[C@]3(Cc4ccccc4)C(=O)N(CCO)CC(=O)N23)o1,–,–,–,–,–,–
CCn1c(O)c(/C=C/C=C/C=Nc2ccccc2)sc1=S,14µM,?,?,?,?,–
Nc1cc(N)nc(SCC(=O)NCc2ccc3c(c2)OCO3)n1,·,–,·,6µM,–,?
Cc1ccc(-n2c(=S)[nH]c3[nH]ncc3c2=O)cc1,35µM,–,?,?,–,–
O=S(=O)(c1ccc(NC(=S)N2CCN(c3ccccc3F)CC2)cc1)N1CCOCC1,–,–,–,18.9µM,–[11.4 µM],–
CN(C)CCN(C(=O)c1ccc2ccccc2c1)c1nc2cc3c(cc2s1)OCO3,·,·,·,–,·,·
CCC(=O)Nc1nc(C)c(-c2csc(Nc3ccc(S(=O)(=O)Nc4cc(C)on4)cc3)n2)s1,50.1µM,·,–,·,·,·
Cc1ccc2oc(=O)n(CC(=O)O)c2c1,–,–,–,26.7µM,–,–
COc1cc2c(C#N)c(N3CCc4ccccc4C3)nc(N)c2c(N)n1,–[12.7 µM],–,?,–,4.5µM,–
Cn1nc([N+](=O)[O-])c(C(C#N)c2nc3ccccc3n2C)c(Cl)c1=O (stereo not drawn),?,?,35µM,?,?,–
Cc1ccc(CNC(=O)c2cc3c(=O)n4cccc(C)c4nc3s2)cc1,–,–,?,·,–,–
O=C(CSc1ccc2nnc(-c3cccnc3)n2n1)Nc1ccccc1,50µM,–,–,–,–,–
O=C(C#Cc1ccccc1)c1ccccc1,·,·,·,3µM,·,·
CN(C)C(=O)c1ccc(-c2nccc(Nc3ccc(F)cc3)n2)cc1,–[0.501 µM],·,·,·,·,50.1µM
CC(=O)Nc1ccc(C2Sc3ccccc3NC3=C2C(=O)c2ccccc23)cc1 (stereo not drawn),17.8µM,?,·,·,12.6µM,–
Cc1oc(/N=C/c2ccccc2)c(C#N)c1C,?,–,–,–,–,–
SMILES,G9a block,HP1b chromo inh,BAZ2B inh,PLK1 PBD inh,JMJD2A Tudor inh,VDR inhibitor
O=C1C(=O)N(CCN2CCOCC2)C(c2ccccc2)/C1=C(\O)c1ccc2c(c1)OCCO2 (stereo not drawn),?,–,–,–,?,–
Cc1ccccc1S(=O)(=O)Cc1ccc(C(=O)N2CCN(c3ncccn3)CC2)o1,–[12.7 µM],–,–,–,–,–
COc1cccc(-c2nc(CS(=O)CC(=O)NCCc3ccccc3)c(C)o2)c1 (stereo not drawn),–,–,–,?,–,–
COc1ccccc1NC(=O)CSc1ccc(-c2ccc(-n3ccnc3)cc2)nn1,–,–,–,–,–,–
COc1ccccc1C(=O)NC1CC(C)(C)NC(C)(C)C1,–,–,–,–,–,–
COc1ccc(NC2CCCN(C(=O)CN3C(=O)c4ccccc4C3=O)C2)cc1OC (stereo not drawn),–,–,–,–,–,–
O=C(O)c1cccc(CN2C(=O)c3ccccc3C2=O)c1,–,–,–,–,–,–
c1cc(C2CCN(Cc3nc(-c4ccc5c(c4)OCO5)no3)CC2)ccn1,3.5µM,–,56µM,–,79µM,–
Cc1cc(C)c2cc(C(O)c3nnnn3Cc3ccccc3)c(=O)[nH]c2c1 (stereo not drawn),?,–,–,–,–,–
CCc1nnc(NS(=O)(=O)c2ccc(NC(=O)Nc3ccc(OC)cc3)cc2)s1,·,–,–,–,–,–
O=C(CN(Cc1ccccc1)C1=NCCS1)c1ccc(Cl)cc1,45µM,–,–,?,–,–
CC(C)CN(C(=O)COC(=O)c1cccn1C)c1c(N)n(Cc2ccccc2)c(=O)[nH]c1=O,–,–,–,–,–,–
CCCS(=O)(=O)N1CCN(c2cc3c(cc2[N+](=O)[O-])n(C)c(=O)n3C)CC1,–,–,56µM,–,–,–
CCOc1nc(NCCO)nc(Nc2cc(Cl)ccc2OC)n1,–,–,–,27µM,–,–
CCc1nc2nc(C)c(NS(=O)(=O)c3cccs3)c(=O)n2[nH]1,?,–,–,–,–,–
Cc1ccc(S(=O)(=O)N2CCOCC2)cc1NC(=O)COC(=O)c1ccc(Br)o1,·,–,·,–,–,–
COc1ccc(OC)c(C2/C(=C(/O)c3ccccc3)C(=O)C(=O)N2Cc2ccco2)c1 (stereo not drawn),–,–,–,–,–,–
CCOc1ccc(CCNC(=O)CCc2c(C)nc3c(-c4ccccc4)c(C)nn3c2C)cc1OCC,–,–,–,·,–,–
CCCSc1nnc(Cc2cc(=O)[nH]c(=O)[nH]2)n1-c1cc(C)ccc1C,?,–,–,–,14µM,–
CC1(C)CC(=O)C(C=NCCN2CCN(C3CC(=O)N(c4ccc(Br)cc4)C3=O)CC2)=C(O)C1 (stereo not drawn),–[0.501 µM],–,–,27µM,?,–
CC(=O)N1CC(C)Oc2ccc(S(=O)(=O)NC(CC(=O)O)c3ccc(C)cc3C)cc21 (stereo not drawn),79µM,–,–,–,–,–
COC(=O)C1(CCSC)NC(c2ccccc2F)C2C(=O)N(c3ccc4c(c3)OCCO4)C(=O)C21 (stereo not drawn),–,–,–,–,–,–
CC(/C=N/n1c(-c2ccc(Cl)cc2)n[nH]c1=S)=C\c1ccco1,10µM,–,–,–,?,–
O=C1c2cccnc2C(Nc2ccccc2)N1Cc1ccco1 (stereo not drawn),25µM,–,56µM,–,32µM,–
Cc1cc(N2CCN(c3ccc([N+](=O)[O-])c4cccnc34)CC2)c2ccccc2n1,–,–,–,–,–,–

# Screens (PubChem BioAssay)
